Source: PubChem (National Center for Advancing Translational Sciences (NCATS))
KB-3-1 cytotox: KB-3-1 parental cell cytotoxicity | Potency, µM (highest dose often 46.1 µM), most hits filed as cytotoxic | AID 1347075 | hit rate 1.4% among 400,000 | KB-3-1 viability, CellTiter-Glo ATP luminescence, 72 h; note: % is set by controls: 0 for no effect and ±100 for the full control effect; nearly all actives have a fitted effect of over 60% in size
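KB-3-1 parental drug-naive adenocarcinoma cells in DMEM/10% FBS, incubated 72 h at 37 C with pin-transferred compounds across a concentration series. Viability by CellTiter-Glo luminescence; concentration-response curves fitted after normalization.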
SW480 rereplic: DNA re-replication induction in SW480 cells; hit rate 1.8% among 340,000; Potency, µM (series often up to 46.1 µM), for inactives: at the top dose re-replication activation, hits mostly activators; AID 624297; SW480 DNA re-replication, Hoechst DNA content imaging, 48 h; note: % of control where 0% means no effect; nearly all actives have a fitted effect of over 55% in size
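SW480 cells exposed to compounds for 48 hr at 37 C, 5% CO2, then Hoechst-stained 40 min. Nuclear DNA content imaged by fluorescence scanning (405 nm excitation, 500-530 nm emission); re-replication scored as increased high-intensity nuclei.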
MCF10A rereplic: induces DNA re-replication in MCF 10a normal breast cells | MCF 10A DNA re-replication, Hoechst nuclear intensity, 48 h | AID 624296 | hit rate 2.9% among 350,000 | Potency, µM (highest dose often 46.1 µM), for the others: at the highest dose activity, positive = re-replication, actives largely listed as activators; note: % of control where 0% means no effect; nearly all actives have a fitted effect of over 50% in size
HT1080NT lethal: kills 2HG-producing HT-1080-NT fibrosarcoma cells; HT-1080-NT fibrosarcoma viability, CellTiter-Glo ATP luminescence, 48 h; Potency, µM (doses to about 46.1 µM), for inactives: top-dose activity, negative = less viability, most hits filed as cytotoxic; hit rate 1.6% among 360,000; AID 686970;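 note: NT is the 2HG producing partner of a matched IDH1 knockdown line; 0% = DMSO-treated cells and -100% = media-only wells without cells; nearly all actives have a fitted effect of over 55% in size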
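Read-out is CellTiter-Glo luminescence after 10 minutes at room temperature, following 48 hours' compound treatment of HT-1080-NT cells (750 cells/well, RPMI, 5% FBS, 37 degrees C).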
HT1080 IDH1KD tx: HT-1080 IDH1 knockdown cell toxicity (counter line) | AID 686971 | HT-1080 IDH1 knockdown viability, ATP luminescence, 48 h | hit rate 2% among 360,000 | Potency, µM (series often up to 46.1 µM), for inactives: at the highest dose activity, negative = toxicity, most hits filed as cytotoxic;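 note: 0% = DMSO wells and -100% = cell-free medium wells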
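After a 2 h attachment period, IDH1KD HT-1080 cells took pin-transferred compound for 48 h at 37 °C; ATP-based luminescence after 10 min room-temperature reagent incubation reported viability.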
KB-V1 MDR tox: kills drug-selected multidrug resistant KB-V1 cells; hit rate 3.4% among 400,000; Potency, µM (top dose mostly 46.1 µM), hits mostly cytotoxic; KB-V1 MDR cells viability, CellTiter-Glo, 72 h; AID 1347076; note: % is set by controls: 0 for no effect and ±100 for the full control effect; nearly all actives have a fitted effect of over 60% in size
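Following 72 h at 37 degrees C with compound, KB-V1 cell viability was read by CellTiter-Glo luminescence, medium being phenol-red-free DMEM plus 10% FBS; concentration-response parameters came from normalized, curve-fitted qHTS data.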
The depositor's hits bear a star; [ ] = remark or other dose. In the library only some 7.9% were active in any assay of this set; here they are far more common. Calls come from the whole dose curve; as a rule, active = well fitted curve in the direction sought with a large enough effect; inconclusive = small, poorly fitted or top-dose-only effect, or another doubt; inactive = no such curve, though single readings can be large; an effect the other way counts as inactive or inconclusive. Potency is the fitted concentration of half-maximal effect.

For Cc1c(C(=O)NNC(=O)c2csc(N3CCOCC3)n2)oc2ccccc12 the results were KB-3-1 cytotox inactive, SW480 rereplic 1%, MCF10A rereplic 15µM*, HT1080NT lethal -18%, HT1080 IDH1KD tx -12% and KB-V1 MDR tox inactive.
`COC(=O)CCN(C(=O)c1ccc(OC(C)=O)cc1)c1ccccn1` gave KB-3-1 cytotox inactive, SW480 rereplic -1%, MCF10A rereplic -1%, HT1080NT lethal 13%, HT1080 IDH1KD tx 5% and KB-V1 MDR tox inactive.
Screening CCOC(=O)/C=c1/s/c(=C\c2c(OC)ccc3ccccc23)c(=O)n1CC(=O)NCC1CCCO1 (configuration not stated) returned KB-3-1 cytotox inconclusive, SW480 rereplic 15µM*, MCF10A rereplic inconclusive, HT1080NT lethal 16µM*, HT1080 IDH1KD tx inconclusive and KB-V1 MDR tox 4.6µM*.
Screening O=C(Nc1ccc(-c2ccccc2)cc1)Nc1nnc(-c2ccncc2)s1 returned KB-3-1 cytotox inconclusive and KB-V1 MDR tox inactive.
Screening COc1cccc2c1C(=O)c1c(O)c3c(c(O)c1C2=O)C[C@@](O)(C(=O)CO)C[C@@H]3OC1CC(N)C(O)C(C)O1 (some centres not stated) returned KB-3-1 cytotox inconclusive, SW480 rereplic -10%, MCF10A rereplic inconclusive, HT1080NT lethal inconclusive and HT1080 IDH1KD tx 4.6µM*.
`COC(=O)c1[nH]c2ccc(Br)cc2c1NC(=O)C(C)N1CCN(C2CCCCC2)CC1` (configuration not stated) gave KB-3-1 cytotox inconclusive, SW480 rereplic inconclusive, MCF10A rereplic 7%, HT1080NT lethal inconclusive, HT1080 IDH1KD tx 21µM* and KB-V1 MDR tox inconclusive.
`COC(=O)c1[nH]c2ccc(C)cc2c1NC(=O)CN1CCCC(C)(C)C1` gave KB-3-1 cytotox 21µM*, SW480 rereplic -6%[9.22 µM], MCF10A rereplic inconclusive, HT1080NT lethal -28%, HT1080 IDH1KD tx -24% and KB-V1 MDR tox inconclusive.
Screening COc1cc(/C=C/c2nc3ccccc3c(=O)[nH]2)ccc1O returned KB-3-1 cytotox inactive, HT1080NT lethal -30%, HT1080 IDH1KD tx inconclusive and KB-V1 MDR tox inconclusive.
For O=C(Nc1ccc(Cl)cc1C(=O)NCc1cccnc1)c1ccc(Cl)cc1Cl the results were KB-3-1 cytotox 21µM*, SW480 rereplic inconclusive, MCF10A rereplic inconclusive, HT1080NT lethal inconclusive, HT1080 IDH1KD tx inconclusive and KB-V1 MDR tox inconclusive.
COc1ccc(C(=O)CCC(=O)N2CCN(c3cc(C)ccc3C)CC2)cc1 was read as KB-3-1 cytotox inactive, SW480 rereplic inconclusive, MCF10A rereplic 14%, HT1080NT lethal -6%, HT1080 IDH1KD tx -14% and KB-V1 MDR tox inactive.
`COC(=O)c1sccc1NC(=O)COc1ccc(C)cc1` gave KB-3-1 cytotox inactive, SW480 rereplic -3%, MCF10A rereplic -4%, HT1080NT lethal 10%, HT1080 IDH1KD tx 0% and KB-V1 MDR tox inactive.
For CCOC(=O)c1cc(OC(=O)c2ccc(OC)cc2)n(-c2ccccc2)n1 the results were KB-3-1 cytotox inactive and KB-V1 MDR tox inactive.
Screening CCOC(=O)c1c(C)[nH]c(C)c1S(=O)(=O)N1CCC(C(=O)NCc2ccccc2)CC1 returned KB-3-1 cytotox inactive and KB-V1 MDR tox inconclusive.
For C/C(Cn1nnc([N+](=O)[O-])n1)=N\NC(=O)c1ccccc1O the results were KB-3-1 cytotox inactive, SW480 rereplic 19%, MCF10A rereplic -1%, HT1080NT lethal inconclusive, HT1080 IDH1KD tx inconclusive and KB-V1 MDR tox inactive.
`CCOC(=O)c1ccc(NC(=O)Cn2c(C)nc3c(sc(=S)n3CC)c2=O)cc1` gave KB-3-1 cytotox inactive, SW480 rereplic -11%, MCF10A rereplic 1%, HT1080NT lethal 8%, HT1080 IDH1KD tx 22% and KB-V1 MDR tox inactive.
Screening CCCC[C@@H]1CNC(=S)N1CC1CCCCC1 returned KB-3-1 cytotox inactive, SW480 rereplic inconclusive, MCF10A rereplic 17%, HT1080NT lethal 6%, HT1080 IDH1KD tx 2% and KB-V1 MDR tox inactive.
